# PubChem BioAssay AID2284189 (EPA ToxCast)
# Activity calls are given as the source filed them. Rule for the calls: active = hit-call score of the fitted dose curve at least 0.9, where 1 is the maximum; inactive = score below 0.9.
# Molecular target: rat Glutamate (Kainate, Non-Selective), conducted at France lab site, Grik1 (gene 29559) (UniProt P22756)
# Test: ERF_FR_LGIC_rGRIK1: Eurofins (ERF) Ion Channel [3H] Kainic acid Binding LeadHunter Assay for rat Glutamate (Kainate, Non-Selective), conducted at France lab site
# Experimental: ERF_FR_LGIC_rGRIK1 is a biochemical, single-readout assay that uses extracted gene-proteins in a cell-free assay. Measurements were taken 1 hour after chemical dosing in a 96-well plate. See Glutamate (Kianate, Non-Selective) Rat Ion Channel [3H]- Kainic acid Binding Assay, Cerep.ERF_FR_LGIC_rGRIK1 is an assay component calculated from the ERF_FR_LGIC_rGRIK1 assay. It is designed to measure radioligand binding using a type of binding reporter as detected by scintillation counting with radiometry technology.Data from the assay component ERF_FR_LGIC_rGRIK1 was analyzed at the assay endpoint, ERF_FR_LGIC_rGRIK1, in the positive analysis fitting direction relative to DMSO as the negative control and baseline of activity. Using a type of binding reporter, loss-of-signal activity can be used to understand changes in binding as they relate to gene GRIK1. To generalize the intended target to other relatable targets, this assay endpoint is annotated to the ion channel intended target family, where the subfamily is ligand-gated (glutamate, Ionotropic).
# Glutamate kainite receptor containing membranes are prepared from brain cortices from male Wistar rats in Tris-HCl buffer pH 7.4. A 10 mg aliquot is incubated with 5 nM [3H]Kainic acid for 60 minutes at 4C. […] Membranes are filtered and washed, the filters are then counted to determine [3H]Kainic acid specifically bound.
# rat Glutamate (Kainate, Non-Selective), conducted at France lab site, Grik1 (gene 29559), sequence (P22756 whole entry, looked up): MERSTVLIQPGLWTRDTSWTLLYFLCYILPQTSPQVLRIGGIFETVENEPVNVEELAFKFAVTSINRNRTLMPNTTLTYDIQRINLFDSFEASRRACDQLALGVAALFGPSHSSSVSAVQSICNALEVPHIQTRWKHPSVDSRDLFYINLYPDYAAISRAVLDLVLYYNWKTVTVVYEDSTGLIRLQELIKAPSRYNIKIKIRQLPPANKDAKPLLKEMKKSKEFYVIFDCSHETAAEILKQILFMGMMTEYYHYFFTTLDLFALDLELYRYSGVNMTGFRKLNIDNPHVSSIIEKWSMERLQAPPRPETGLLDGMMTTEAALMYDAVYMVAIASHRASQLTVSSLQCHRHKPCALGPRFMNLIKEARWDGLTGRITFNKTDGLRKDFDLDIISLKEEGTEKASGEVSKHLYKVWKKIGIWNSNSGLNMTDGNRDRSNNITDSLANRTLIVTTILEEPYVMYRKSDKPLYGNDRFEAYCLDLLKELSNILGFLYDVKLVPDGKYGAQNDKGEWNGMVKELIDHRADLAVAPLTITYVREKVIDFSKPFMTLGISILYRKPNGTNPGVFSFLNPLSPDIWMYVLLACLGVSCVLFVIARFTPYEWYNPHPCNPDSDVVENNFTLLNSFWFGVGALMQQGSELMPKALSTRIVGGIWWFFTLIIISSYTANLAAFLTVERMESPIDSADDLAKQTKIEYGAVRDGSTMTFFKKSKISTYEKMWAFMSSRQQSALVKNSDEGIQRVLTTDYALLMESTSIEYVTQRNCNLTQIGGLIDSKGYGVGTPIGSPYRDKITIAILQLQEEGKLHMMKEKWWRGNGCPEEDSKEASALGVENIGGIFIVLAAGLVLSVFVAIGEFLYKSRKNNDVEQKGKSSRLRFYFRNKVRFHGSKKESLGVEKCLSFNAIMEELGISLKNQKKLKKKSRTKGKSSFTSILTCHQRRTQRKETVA
row,Compound,AC50
1,O=C(/C=C/c1ccc(O)cc1)CC(=O)/C=C/c1ccc(O)cc1,2.87 µM (active)
